PubChem BioAssay (Tox21)
Inconclusive results are not listed. The source made the active and inactive calls. Unless noted, calls come from the whole dose curve; as a rule, active = well fitted curve in the direction sought with a large enough effect in the repeat runs; inconclusive = weak or mixed curves; inactive = no such curve, though single readings can be large; an effect the other way counts as inactive or inconclusive.

Key:
[1] = qHTS assay to identify small molecule antagonists of the thyroid receptor (TR) signaling pathway - cell viability counter screen (AID 743064); note: nearly all actives have a fitted effect of over 50% in size
How it was run: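 In rat pituitary GH3.TRE-Luc reporter cells co-exposed to compound and 1 nM T3 for 23.5 h, cytotoxicity was assessed with CellTiter-Fluor in the same wells, read by fluorescence.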

[2] = qHTS assay to identify small molecule antagonists of the thyroid receptor (TR) signaling pathway (AID 743065); note: series mostly up to about 70 µM; nearly all actives have a fitted effect of over 55% in size
How it was run: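 Antagonism measured as loss of luciferase signal in GH3 cells stably carrying a TRE-luciferase reporter, co-treated with compound and T3 (1 nM final) for 23.5 h at 37 C. Viability was read in the same well by CellTiter-Fluor.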

[3] = test system: thyroid hormone receptor (rat, GH3 cells); test: qHTS assay to identify small molecule agonists of the thyroid receptor (TR) signaling pathway (AID 743066; calls by dose curve)
[4] = biological target: Estrogen receptor (Homo sapiens) (UniProt P03372); test: qHTS assay to identify small molecule antagonists of the estrogen receptor alpha (ER-alpha) signaling pathway (AID 743069; active = well fitted curve in the direction sought with a large enough effect in the signal ratio in the repeat runs, not every such curve was filed as active; the % refers to the signal ratio)
How it was run: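 Antagonist mode: compounds in DMSO were co-added with 17beta-estradiol to ER-alpha-bla HEK293 cells (2% charcoal-stripped serum) and left 18 h at 37C. Reporter inhibition was measured as FRET fluorescence after 2 h LiveBLAzer substrate at room temperature.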

[5] = qHTS assay to identify small molecule antagonists of the estrogen receptor alpha (ER-alpha) signaling pathway - cell viability counter screen (AID 743074; calls by dose curve;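 note: HEK293 cells carrying ER-alpha-UAS-bla reporter stimulated with 17beta-estradiol; nearly all actives have a fitted effect of over 45% in size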)
[6] = biological target: Estrogen receptor (Homo sapiens) (UniProt P03372); test: qHTS assay to identify small molecule agonists of the estrogen receptor alpha (ER-alpha) signaling pathway (AID 743075; calls by dose curve;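 note: HEK293 GripTite cells with ER-alpha and UAS-driven beta-lactamase reporter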)
[7] = biological target: Estrogen receptor (Homo sapiens) (UniProt P03372); test: qHTS assay to identify small molecule agonists of the estrogen receptor alpha (ER-alpha) signaling pathway using the BG1 cell line (AID 743079); note: nearly all actives have a fitted effect of over 20% in size
[8] = qHTS assay to identify small molecule antagonists of the estrogen receptor alpha (ER-alpha) signaling pathway using the BG1 cell line (AID 743080; calls by dose curve;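 note: BG1 cells stimulated with 17beta-estradiol alongside compound; series mostly up to about 70 µM; nearly all actives have a fitted effect of over 25% in size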)
How it was run: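 BG1Luc4E2, endogenous ER-alpha, 4xERE-luc; 5 d charcoal-stripped FBS, phenol red free; 24 h plating; cpd + 17beta-estradiol 21.5 h, 37 C/5% CO2; CellTiter-Fluor viability 30 min, then ONE-Glo luciferase 30 min RT.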

[9] = qHTS assay to identify small molecule antagonists of the estrogen receptor alpha (ER-alpha) signaling pathway using the BG1 cell line - cell viability counter screen (AID 743081);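 note: compound given together with 17beta-estradiol as the ER stimulus; series mostly up to about 70 µM; nearly all actives have a fitted effect of over 45% in size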
Aromatase (Homo sapiens) = Aromatase (Homo sapiens) (UniProt P11511); test: qHTS assay to identify aromatase inhibitors (AID 743083); note: series mostly up to about 70 µM; nearly all actives have a fitted effect of over 55% in size
[10] = qHTS assay to identify aromatase inhibitors - cell viability counter screen (AID 743084);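 note: cells stimulated with testosterone during compound exposure; nearly all actives have a fitted effect of over 55% in size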
[11] = biological target: Aryl hydrocarbon receptor (Homo sapiens) (UniProt P35869); test: qHTS assay to identify small molecule that activate the aryl hydrocarbon receptor (AhR) signaling pathway (AID 743085);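 note: HG2L7.5c1 human HepG2 liver cells with stably integrated DRE-driven firefly reporter; series mostly up to about 70 µM; nearly all actives have a fitted effect of over 15% in size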
How it was run: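 AhR agonist activity is inferred from enhanced light output of a DRE-controlled firefly luciferase reporter in HepG2 cells, measured with ONE-Glo following 24 h treatment at 37C.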

[12] = qHTS assay to identify small molecule that activate the aryl hydrocarbon receptor (AhR) signaling pathway - cell viability counter screen (AID 743086);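 note: HepG2 liver cells carrying the AhR DRE luciferase reporter; series mostly up to about 70 µM; nearly all actives have a fitted effect of over 45% in size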
How it was run: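 Cytotoxicity counter screen: CellTiter-Fluor signal (30 min, 37 C) in 4000 HepG2 cells/well carrying the DRE-luciferase reporter, following 24 h compound exposure at 37 C.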

[13] = biological target: Peroxisome proliferator-activated receptor gamma (Homo sapiens) (UniProt P37231); test: qHTS assay to identify small molecule agonists of the peroxisome proliferator-activated receptor gamma (PPARg) signaling pathway (AID 743094; active = well fitted activation curve with a large enough effect in the signal ratio in the repeat runs, not every such curve was filed as active; the % refers to the signal ratio)
How it was run: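 Cell-based bla reporter, HEK293H background, PPARg-driven UAS. Pre-incubation 5 h, 37C, 5% CO2. Compound 17 h, 37C. Substrate 1 h RT; fluorescence.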

[14] = biological target: Peroxisome proliferator-activated receptor gamma (Homo sapiens) (UniProt P37231); test: qHTS assay to identify small molecule antagonists of the peroxisome proliferator-activated receptor gamma (PPARg) signaling pathway (AID 743191; calls by dose curve; note: series mostly up to about 63 µM; nearly all actives have a fitted effect of over 30% in size)
How it was run: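 Beta-lactamase reporter under UAS control in HEK293H PPARg-bla cells; compound treatment 17 h at 37C. Read-out: fluorescence intensity after 1 h room-temperature incubation with LiveBLAzer B/G FRET substrate.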

[15] = qHTS assay to identify small molecule antagonists of the peroxisome proliferator-activated receptor gamma (PPARg) signaling pathway - cell viability counter screen (AID 743194); note: nearly all actives have a fitted effect of over 55% in size
How it was run: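 Viability was measured as CellTiter-Glo luminescence in GeneBLAzer PPARg UAS-bla HEK293H cells. These cells had been exposed 17 h at 37 C to compounds together with rosiglitazone at 50 nM final, with the beta-lactamase readout taken in the same wells.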

[16] = qHTS assay for small molecule agonists of the antioxidant response element (ARE) signaling pathway (AID 743202; active = well fitted activation curve with a large enough effect in the signal ratio in the repeat runs, not every such curve was filed as active; the % refers to the signal ratio)
How it was run: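 After 16 hours of compound treatment at 37 C, HepG2 cells with a stably integrated ARE-driven beta-lactamase reporter were loaded 2 hours at room temperature with LiveBLAzer B/G FRET substrate and fluorescence intensity measured.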

[17] = qHTS assay for small molecule agonists of the antioxidant response element (ARE) signaling pathway - cell viability counter screen (AID 743203; calls by dose curve; note: nearly all actives have a fitted effect of over 55% in size)
How it was run: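 Measured in the same wells as the beta-lactamase ARE reporter, this read-out is CellTiter-Glo luminescence from HepG2 ARE-bla cells given compounds for 16 hrs.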

[18] = qHTS assay for small molecule activators of the heat shock response signaling pathway (AID 743210; active = well fitted activation curve with a large enough effect in the signal ratio in the repeat runs, with a control signal flat, not every such curve was filed as active; the % refers to the signal ratio; note: series mostly up to about 63 µM)
How it was run: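 Compound exposure lasted 5 h at 37 C in HeLa cells carrying a heat-shock-element-driven beta-lactamase reporter. Read-out: fluorescence intensity after 2.5 h room-temperature loading with LiveBLAzer B/G FRET substrate.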

[19] = qHTS assay for small molecule activators of the heat shock response signaling pathway - cell viability counter screen (AID 743209); note: nearly all actives have a fitted effect of over 50% in size
How it was run: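 Same-well multiplex: after 2.5 h room-temperature incubation with LiveBLAzer B/G substrate and fluorescence reading, CellTiter-Glo reagent was added to HSE-bla HeLa cells that had received compound for 5 h at 37 C; luminescence read after 30 min.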

Measured: Potency

Sequence of Estrogen receptor (Homo sapiens) (P03372 whole entry, looked up): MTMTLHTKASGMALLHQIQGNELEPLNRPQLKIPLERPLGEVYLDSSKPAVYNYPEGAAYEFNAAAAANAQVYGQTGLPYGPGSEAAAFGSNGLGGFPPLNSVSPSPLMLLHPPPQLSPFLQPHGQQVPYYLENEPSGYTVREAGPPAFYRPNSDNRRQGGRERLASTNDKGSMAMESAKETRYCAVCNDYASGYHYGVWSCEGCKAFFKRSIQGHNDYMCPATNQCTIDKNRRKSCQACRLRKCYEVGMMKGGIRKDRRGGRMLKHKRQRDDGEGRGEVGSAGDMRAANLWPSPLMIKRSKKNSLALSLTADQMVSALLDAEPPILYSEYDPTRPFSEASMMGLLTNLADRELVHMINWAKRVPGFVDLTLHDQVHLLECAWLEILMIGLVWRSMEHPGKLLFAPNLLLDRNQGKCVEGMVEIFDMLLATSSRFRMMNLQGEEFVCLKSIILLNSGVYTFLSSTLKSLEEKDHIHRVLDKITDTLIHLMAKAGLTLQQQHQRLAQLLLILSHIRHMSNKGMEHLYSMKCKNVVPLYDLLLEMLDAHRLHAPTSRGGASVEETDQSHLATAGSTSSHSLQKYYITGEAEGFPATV
Sequence of Aromatase (Homo sapiens) (P11511 whole entry, looked up): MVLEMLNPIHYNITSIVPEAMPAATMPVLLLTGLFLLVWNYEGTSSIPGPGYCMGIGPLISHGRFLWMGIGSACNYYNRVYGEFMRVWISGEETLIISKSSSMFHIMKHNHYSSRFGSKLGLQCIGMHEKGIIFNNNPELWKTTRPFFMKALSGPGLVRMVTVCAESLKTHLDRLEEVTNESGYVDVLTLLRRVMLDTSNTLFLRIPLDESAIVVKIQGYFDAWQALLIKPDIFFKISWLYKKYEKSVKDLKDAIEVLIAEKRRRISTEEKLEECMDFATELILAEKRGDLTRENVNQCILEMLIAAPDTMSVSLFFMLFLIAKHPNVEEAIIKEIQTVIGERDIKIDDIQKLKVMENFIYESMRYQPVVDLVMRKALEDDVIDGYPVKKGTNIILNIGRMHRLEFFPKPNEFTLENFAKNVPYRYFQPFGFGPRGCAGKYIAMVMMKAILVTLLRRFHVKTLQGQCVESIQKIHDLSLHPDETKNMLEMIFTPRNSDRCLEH
Sequence of Aryl hydrocarbon receptor (Homo sapiens) (P35869 whole entry, looked up): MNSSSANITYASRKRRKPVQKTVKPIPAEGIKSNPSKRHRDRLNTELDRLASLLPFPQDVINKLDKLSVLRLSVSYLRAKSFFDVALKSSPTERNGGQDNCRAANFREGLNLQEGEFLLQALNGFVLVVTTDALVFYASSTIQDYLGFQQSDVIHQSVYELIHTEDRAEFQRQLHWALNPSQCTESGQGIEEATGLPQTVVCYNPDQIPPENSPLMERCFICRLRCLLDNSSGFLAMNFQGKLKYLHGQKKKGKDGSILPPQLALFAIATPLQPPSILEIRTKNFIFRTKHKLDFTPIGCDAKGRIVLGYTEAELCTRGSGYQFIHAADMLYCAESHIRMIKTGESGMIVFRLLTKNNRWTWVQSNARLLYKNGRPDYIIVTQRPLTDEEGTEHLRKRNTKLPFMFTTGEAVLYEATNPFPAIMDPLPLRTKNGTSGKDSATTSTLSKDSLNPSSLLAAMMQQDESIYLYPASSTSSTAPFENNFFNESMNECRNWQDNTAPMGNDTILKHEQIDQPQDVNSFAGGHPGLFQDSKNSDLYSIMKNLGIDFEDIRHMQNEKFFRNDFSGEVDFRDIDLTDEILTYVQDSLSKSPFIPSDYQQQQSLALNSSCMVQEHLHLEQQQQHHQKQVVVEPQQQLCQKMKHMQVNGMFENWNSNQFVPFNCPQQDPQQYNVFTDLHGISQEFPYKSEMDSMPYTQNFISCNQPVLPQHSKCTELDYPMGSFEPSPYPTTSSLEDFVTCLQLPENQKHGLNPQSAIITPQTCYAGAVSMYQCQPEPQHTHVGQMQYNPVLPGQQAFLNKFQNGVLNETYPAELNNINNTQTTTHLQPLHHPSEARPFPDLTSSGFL
Sequence of Peroxisome proliferator-activated receptor gamma (Homo sapiens) (P37231 whole entry, looked up): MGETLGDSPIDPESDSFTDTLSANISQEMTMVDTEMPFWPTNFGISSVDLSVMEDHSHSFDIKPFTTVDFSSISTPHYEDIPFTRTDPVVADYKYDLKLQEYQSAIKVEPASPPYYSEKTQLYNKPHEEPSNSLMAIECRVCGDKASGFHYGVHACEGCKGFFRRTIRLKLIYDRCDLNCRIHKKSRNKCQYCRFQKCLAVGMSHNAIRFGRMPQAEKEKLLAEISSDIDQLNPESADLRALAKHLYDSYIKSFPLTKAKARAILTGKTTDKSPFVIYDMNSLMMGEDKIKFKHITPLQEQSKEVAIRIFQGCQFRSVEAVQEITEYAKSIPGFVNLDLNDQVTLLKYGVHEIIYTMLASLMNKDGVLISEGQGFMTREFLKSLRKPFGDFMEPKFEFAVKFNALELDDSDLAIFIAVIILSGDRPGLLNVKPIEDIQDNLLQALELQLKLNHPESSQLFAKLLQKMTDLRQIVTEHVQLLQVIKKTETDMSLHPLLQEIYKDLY

COc1cc(Cc2cnc(N)nc2N)cc(OC)c1OC
inactive: [1] | [2] | [3] | [4] | [5] | [6] | [7] | [8] | [9] | Aromatase (Homo sapiens) | [10] | [11] | [12] | [13] | [14] | [15] | [16] | [17] | [18]

FC(F)(F)c1ccc(Cl)c(Cl)c1
inactive: [1] | [2] | [3] | [4] | [5] | [6] | [7] | [8] | [9] | Aromatase (Homo sapiens) | [10] | [11] | [12] | [13] | [14] | [15] | [16] | [17] | [19] | [18]

CC(=O)CC(=O)Nc1ccccc1C
inactive: [1] | [2] | [3] | [4] | [5] | [6] | [7] | [8] | [9] | Aromatase (Homo sapiens) | [10] | [11] | [12] | [13] | [15] | [16] | [17] | [19] | [18]

CC(C)c1ccc(S(=O)(=O)O)cc1
inactive: [1] | [2] | [3] | [4] | [5] | [6] | [7] | [8] | [9] | Aromatase (Homo sapiens) | [10] | [11] | [12] | [13] | [16] | [17] | [19] | [18]

COc1ccc(Nc2ccccc2)c(C)c1
inactive: [1] | [2] | [3] | [4] | [5] | [6] | [7] | [8] | [9] | Aromatase (Homo sapiens) | [10] | [11] | [12] | [13] | [15] | [16] | [17] | [19] | [18]

Cc1cc(C)c(C)cc1C
inactive: [1] | [2] | [3] | [4] | [5] | [6] | [7] | [8] | [9] | Aromatase (Homo sapiens) | [10] | [11] | [12] | [13] | [14] | [16] | [17] | [18]

CCOC(=O)NNc1nncc2ccccc12
inactive: [1] | [2] | [3] | [4] | [5] | [6] | [7] | [8] | [9] | Aromatase (Homo sapiens) | [10] | [11] | [12] | [13] | [14] | [15] | [16] | [17] | [19] | [18]
